Consider 21 compounds from PubChem BioAssay AID933 (National Center for Advancing Translational Sciences (NCATS), 2007).

Inconclusive results are not listed. Where a call stands in place of a potency, no number is given. A number with no mark means an inactive call. Calls of active or inactive are those of the source. Calls come from the whole dose curve; as a rule, active = well fitted activation curve with a large enough effect in the signal ratio, with a control signal flat; inconclusive = small, poorly fitted or top-dose-only effect, or a change in a side signal; inactive = flat fitted curve, though single readings scatter; the % refers to the signal ratio.
Potency is the fitted concentration of half-maximal effect.

Chain of Thyrotropin receptor (Homo sapiens) (P16473 whole entry, looked up): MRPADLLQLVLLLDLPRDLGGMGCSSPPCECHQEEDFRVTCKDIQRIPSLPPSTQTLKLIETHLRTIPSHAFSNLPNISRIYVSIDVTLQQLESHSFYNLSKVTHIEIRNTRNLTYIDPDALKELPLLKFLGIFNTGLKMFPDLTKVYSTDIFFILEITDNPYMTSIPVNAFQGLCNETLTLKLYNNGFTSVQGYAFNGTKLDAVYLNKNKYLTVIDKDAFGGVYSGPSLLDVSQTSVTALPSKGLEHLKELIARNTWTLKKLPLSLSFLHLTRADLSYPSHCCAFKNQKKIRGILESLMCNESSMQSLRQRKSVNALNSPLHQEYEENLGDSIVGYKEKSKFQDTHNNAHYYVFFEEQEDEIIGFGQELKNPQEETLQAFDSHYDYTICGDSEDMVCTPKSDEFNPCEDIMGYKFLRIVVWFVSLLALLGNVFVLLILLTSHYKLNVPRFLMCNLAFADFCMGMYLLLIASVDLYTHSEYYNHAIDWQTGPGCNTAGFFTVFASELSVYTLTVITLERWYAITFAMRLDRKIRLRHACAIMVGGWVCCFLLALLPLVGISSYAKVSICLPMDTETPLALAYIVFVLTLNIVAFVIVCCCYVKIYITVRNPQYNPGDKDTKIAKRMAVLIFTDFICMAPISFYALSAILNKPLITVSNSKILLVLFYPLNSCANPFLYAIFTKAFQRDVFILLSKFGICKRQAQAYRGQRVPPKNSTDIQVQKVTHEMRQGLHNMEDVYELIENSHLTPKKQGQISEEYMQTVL

The target in this assay is Thyrotropin receptor (Homo sapiens) (UniProt P16473). The assay can be described thus: Secondary Concentration-Response Assay for Agonists of the Thyroid Stimulating Hormone Receptor: HTRF Activity Detection. As to conditions: HEK293-TSHR cells, cAMP HTRF ratio, 30 min; series mostly up to 91.7 µM. An outline of the steps:
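cAMP accumulation was detected by antibody-based HTRF, excitation 330 nm, emissions 615 and 660 nm. Compounds acted for 30 min at room temperature on stably TSHR-transfected HEK 293 cells, with phosphodiesterase inhibitor RO 20-1724 (100 uM) in the medium.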
On to `COc1ccc2c(c1OC)C(=O)N1c3ccccc3C(=O)N(c3ccccc3)C21` (stereo unspecified), for which the Potency result was “inactive”.

Take `COc1ccc(C2Nc3ccccc3C(=O)N2Cc2ccco2)cc1COc1ccccc1F` (stereo unspecified): the Potency result is “inactive”.

For the compound `O=C1c2ccccc2NC(c2cccc(O)c2)N1Cc1ccco1` (stereo unspecified), the Potency result was “inactive”.

In the case of `COc1ccc(C2Nc3ccccc3C(=O)N2c2ccccc2)cc1COc1ccccn1` (stereo unspecified), the Potency entry was “inactive”.

Turning to `Cc1cc(C)n(S(=O)(=O)c2cc(C(=O)O)c(Cl)cc2Cl)n1`, the activation was -0.754% [at 0.00035 µM].

With `O=C1c2ccccc2NC(c2cccc(F)c2)N1Cc1ccco1` (stereo unspecified), the Potency result was “inactive”.

Regarding `O=C1c2ccccc2N2C(=O)c3ccccc3[C@H]2N1c1ccccc1`, the Potency result was “inactive”.

As to `Cc1sc2ncn(/N=C/c3cn(-c4ccccc4)nc3-c3ccccc3)c(=O)c2c1C`, the Potency result is “inactive”.

In the case of `COc1ccc2c(c1)C1(Nc3ccccc3C(=O)N1c1ccccc1)C(=O)N2` (stereo unspecified), the Potency result was “inactive”.

`CN1C(=O)N(C)C2(c3ccccc3)Nn3c(s/c(=C/c4ccco4)c3=O)=NC12c1ccccc1` (stereo unspecified): the activation is 0.345% [at 0.00035 µM].

Regarding `CC(=O)N1CCCc2cc(S(=O)(=O)N(CC(C)C)CC(C)C)ccc21`, the activation is -0.0207% [at 0.00035 µM].

`O=C1c2ccccc2NC(c2ccccc2Br)N1CCCN1CCOCC1` (stereo unspecified): the Potency result was “inactive”.

With `CCc1ccccc1NC1=NCC(=O)N1Cc1ccc(OC)cc1`, the activation is 0.0927% [at 0.00035 µM].

Take `Nc1ccccc1C(=O)NCc1ccco1`: the Potency result was “inactive”.

`O=C(c1ccccc1O)N(Cc1ccco1)Cc1ccco1`: the Potency result was “inactive”.

For `O=C(c1ccco1)N(Cc1cccs1)c1ccc(O)cc1`, the Potency result is “inactive”.

For the compound `O=C(c1cccs1)N(Cc1ccco1)c1ccc(O)cc1`, the Potency result was “inactive”.

With `COc1cccc(CN2C(=O)CN(C3CCCCC3)C(=O)C2c2ccc(F)cc2)c1` (stereo unspecified), the activation is 0.406% [at 0.00035 µM].

As to `COc1ccc(C(=O)N(Cc2ccccc2)Cc2ccccc2)c(O)c1`, the Potency is 25.1 µM (active).

As to `COc1ccc(C2Nc3ccccc3C(=O)N2Cc2ccccc2)cc1OCc1ccc(NC(C)=O)cc1` (stereo unspecified), the Potency result is “inactive”.

`O=C1c2ccccc2NC(c2ccccc2O)N1Cc1ccco1` (stereo unspecified): the Potency result is “inactive”.
